PubChem BioAssay
The source made the active and inactive calls.

Assays:
[1] = small molecules captured by biotinylated probe aFSTL3 – biochemical, small-molecule microarray, fluorescence 635/667, stem cell growth factor project, primary screen (AID 1064); conditions: higher = more signal;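 further: measures binding of the biotinylated anti-FSTL3 antibody to printed compounds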
[2] = binders from COS7 lysate, DM2A8 probe, primary screen, torsin A project, cell lysate, small-molecule microarray, fluorescence 635/667 (AID 1065); conditions: higher = more signal, COS7 lysate expressing mutant human TOR1A
[3] = small molecules captured by biotinylated probe aFGF2 – biochemical, small-molecule microarray, fluorescence 635/667, stem cell growth factor project, primary screen (AID 1067); conditions: higher = more signal;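 further: measures binding of biotinylated aFGF2 protein to printed compounds on slides; z-score merges feature fluorescence and signal-to-noise across triplicate slides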
[4] = small molecules captured by biotinylated probe aFGF10 – biochemical, small-molecule microarray, fluorescence 635/667, stem cell growth factor project, primary screen (AID 1071); conditions: higher = more signal;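 further: score merges 667 nm spot intensity and signal to noise from triplicate slides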
[5] = molecular target: Neurogenic locus notch homolog protein 2 (Homo sapiens) (UniProt Q04721); experiment: small molecules binding Notch2 protein – biochemical, small-molecule microarray, 635 nm fluorescence, stem cell growth factors, primary screen (AID 1073); conditions: higher = more signal
[6] = molecular target: Pro-neuregulin-1, membrane-bound isoform (Homo sapiens) (UniProt Q02297); experiment: small molecules binding neuregulin-1 protein – biochemical, small-molecule microarray, fluorescence 635/667, psychiatric disease protein project, primary screen (AID 1075); conditions: NRG1 binding, 635 nm fluorescence, higher = more signal;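 further: score combines 667 nm spot fluorescence with signal to noise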
[7] = tested on: Neuregulin-1 EGF-like domain; experiment: small molecules binding NRG1 EGF domain – biochemical, small-molecule microarray, 635 nm fluorescence, primary screen (AID 1081); conditions: higher = more signal;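 further: binding of the protein to compounds printed on small-molecule microarray slides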
[8] = FRG1 expression reporter modulators in myotubes – cell-based, C2C12 myotubes, firefly/Renilla luciferase, luminescence, FRG1 inhibition for FSHD, primary screen (AID 1084); conditions: FRG1 promoter luciferase, higher = more signal, called active from +8 up or from −8 down
[9] = small molecules captured by biotinylated probe aFST – biochemical, small-molecule microarray, fluorescence 635/667, stem cell growth factor project, primary screen (AID 1086); conditions: higher = more signal;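 further: score merges 667 nm fluorescence with signal-to-noise of each printed compound spot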
[10] = binders of probe aHhip on microarray, primary screen, stem cell growth factor project, biochemical, small-molecule microarray, fluorescence 635/667 (AID 1087); conditions: higher = more signal;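 further: score merges spot fluorescence at 667nm with spot signal to noise ratio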

Neurogenic locus notch homolog protein 2 (Homo sapiens), sequence (Q04721 whole entry, looked up, canonical isoform): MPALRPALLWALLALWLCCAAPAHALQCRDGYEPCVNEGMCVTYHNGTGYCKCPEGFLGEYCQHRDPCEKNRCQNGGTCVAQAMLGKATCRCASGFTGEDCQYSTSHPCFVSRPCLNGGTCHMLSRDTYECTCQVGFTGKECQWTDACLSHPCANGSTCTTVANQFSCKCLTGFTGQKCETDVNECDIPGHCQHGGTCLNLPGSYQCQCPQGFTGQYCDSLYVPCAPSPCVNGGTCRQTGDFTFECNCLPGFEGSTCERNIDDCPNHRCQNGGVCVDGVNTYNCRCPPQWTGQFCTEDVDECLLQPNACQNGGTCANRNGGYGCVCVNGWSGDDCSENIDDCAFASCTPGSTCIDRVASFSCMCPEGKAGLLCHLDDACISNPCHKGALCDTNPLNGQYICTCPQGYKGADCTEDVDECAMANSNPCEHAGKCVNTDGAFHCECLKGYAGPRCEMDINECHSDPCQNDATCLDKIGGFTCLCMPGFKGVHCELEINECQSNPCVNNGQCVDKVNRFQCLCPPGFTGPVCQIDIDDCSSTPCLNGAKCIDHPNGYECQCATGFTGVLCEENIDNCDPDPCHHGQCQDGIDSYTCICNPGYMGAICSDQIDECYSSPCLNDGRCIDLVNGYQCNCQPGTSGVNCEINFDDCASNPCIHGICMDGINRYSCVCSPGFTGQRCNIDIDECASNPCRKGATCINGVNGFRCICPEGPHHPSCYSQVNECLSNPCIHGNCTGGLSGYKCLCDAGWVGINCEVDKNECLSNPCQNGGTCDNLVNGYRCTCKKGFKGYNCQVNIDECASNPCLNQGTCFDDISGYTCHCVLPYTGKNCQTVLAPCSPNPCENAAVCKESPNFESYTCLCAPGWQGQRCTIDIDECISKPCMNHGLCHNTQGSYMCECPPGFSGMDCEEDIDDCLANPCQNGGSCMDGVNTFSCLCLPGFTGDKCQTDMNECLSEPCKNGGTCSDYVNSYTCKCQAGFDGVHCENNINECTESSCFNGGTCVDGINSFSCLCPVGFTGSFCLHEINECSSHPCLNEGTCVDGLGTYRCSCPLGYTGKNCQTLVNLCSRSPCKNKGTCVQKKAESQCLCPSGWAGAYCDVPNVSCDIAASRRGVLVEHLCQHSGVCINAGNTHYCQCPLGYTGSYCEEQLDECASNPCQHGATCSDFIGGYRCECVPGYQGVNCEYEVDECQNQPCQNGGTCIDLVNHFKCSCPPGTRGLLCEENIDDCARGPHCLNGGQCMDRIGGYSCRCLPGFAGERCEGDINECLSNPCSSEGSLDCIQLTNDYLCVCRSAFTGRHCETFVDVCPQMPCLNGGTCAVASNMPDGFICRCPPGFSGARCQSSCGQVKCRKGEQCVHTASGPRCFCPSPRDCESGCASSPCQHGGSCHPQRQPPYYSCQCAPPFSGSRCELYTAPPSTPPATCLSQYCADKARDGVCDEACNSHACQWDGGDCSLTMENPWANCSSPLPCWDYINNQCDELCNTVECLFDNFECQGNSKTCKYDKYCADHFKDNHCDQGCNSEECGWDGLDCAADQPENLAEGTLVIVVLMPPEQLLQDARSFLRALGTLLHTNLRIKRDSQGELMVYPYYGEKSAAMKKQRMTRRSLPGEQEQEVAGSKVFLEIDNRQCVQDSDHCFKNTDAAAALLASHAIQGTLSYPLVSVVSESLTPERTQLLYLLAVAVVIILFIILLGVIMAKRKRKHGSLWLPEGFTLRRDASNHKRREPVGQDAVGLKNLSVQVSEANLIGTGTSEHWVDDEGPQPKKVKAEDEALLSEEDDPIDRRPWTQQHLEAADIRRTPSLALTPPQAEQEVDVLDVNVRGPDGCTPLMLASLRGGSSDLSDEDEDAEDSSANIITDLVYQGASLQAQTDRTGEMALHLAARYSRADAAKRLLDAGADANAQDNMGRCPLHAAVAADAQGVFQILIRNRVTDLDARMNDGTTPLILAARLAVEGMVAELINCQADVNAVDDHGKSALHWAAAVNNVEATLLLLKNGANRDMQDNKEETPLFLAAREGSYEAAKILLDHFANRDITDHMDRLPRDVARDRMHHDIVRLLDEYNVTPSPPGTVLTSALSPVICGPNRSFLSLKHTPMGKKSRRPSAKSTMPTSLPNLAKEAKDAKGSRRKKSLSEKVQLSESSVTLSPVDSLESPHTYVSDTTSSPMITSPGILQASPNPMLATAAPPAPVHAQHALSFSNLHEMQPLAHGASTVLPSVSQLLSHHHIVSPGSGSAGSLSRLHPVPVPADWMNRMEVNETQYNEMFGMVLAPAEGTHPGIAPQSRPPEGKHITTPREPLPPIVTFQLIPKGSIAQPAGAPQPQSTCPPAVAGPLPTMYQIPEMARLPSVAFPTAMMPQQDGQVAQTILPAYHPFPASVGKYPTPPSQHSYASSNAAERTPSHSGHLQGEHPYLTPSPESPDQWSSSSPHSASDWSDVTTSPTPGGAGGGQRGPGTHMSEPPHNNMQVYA
Pro-neuregulin-1, membrane-bound isoform (Homo sapiens), sequence (Q02297 whole entry, looked up, the tested form may be a part, canonical isoform): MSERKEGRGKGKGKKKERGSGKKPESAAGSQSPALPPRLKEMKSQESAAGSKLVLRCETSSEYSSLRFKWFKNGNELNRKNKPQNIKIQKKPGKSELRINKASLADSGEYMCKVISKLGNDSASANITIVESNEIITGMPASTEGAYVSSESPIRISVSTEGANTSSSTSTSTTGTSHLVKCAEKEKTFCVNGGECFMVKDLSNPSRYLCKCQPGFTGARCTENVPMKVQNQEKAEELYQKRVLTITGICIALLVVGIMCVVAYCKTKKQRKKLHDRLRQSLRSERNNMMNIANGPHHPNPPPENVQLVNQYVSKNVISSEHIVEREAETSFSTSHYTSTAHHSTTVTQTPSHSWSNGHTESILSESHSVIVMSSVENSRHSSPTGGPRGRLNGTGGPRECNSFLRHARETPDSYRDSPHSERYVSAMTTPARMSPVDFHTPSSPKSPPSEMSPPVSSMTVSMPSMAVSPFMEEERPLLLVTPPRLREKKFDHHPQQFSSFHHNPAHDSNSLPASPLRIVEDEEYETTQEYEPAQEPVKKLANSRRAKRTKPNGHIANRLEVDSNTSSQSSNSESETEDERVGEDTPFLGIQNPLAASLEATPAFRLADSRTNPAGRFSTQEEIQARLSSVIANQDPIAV

SMILES | composite z-score [1] | composite z-score [2] | composite z-score [3] | composite z-score [4] | composite z-score [5] | composite z-score [6] | composite z-score [7] | z-score [8] | composite z-score [9] | composite z-score [10]
C=CCNC(=O)[C@H]1[C@@H]2C(=O)O[C@@H](c3ccccc3)[C@@H](c3ccccc3)N2[C@@H](c2ccccc2OCCO)[C@]12C(=O)N(C(=O)OCCOC)c1ccc(C#CC3=CCCCC3)cc12 | 1.13 | 0.698 | 0.032 | 0.44 | 1.5 | 0.791 | 1.33 | -1.89 (inactive) | 0.877 | -0.0022
C=CCC(OC(C)=O)[C@@H]1[C@@H](N(Cc2cc3ccccc3o2)C(=O)c2ccc(C)cc2)c2cc(OCCCO)ccc2N1C(=O)Cc1ccc2ccccc2c1 (stereo not given in full) | 0.222 | -0.603 | 0.0755 | 0.113 | -0.242 | -0.0075 | -0.345 | -0.286 (inactive) | 0.292 | 0.107
CC(C)C(O)C1C=CC2C(=O)N(C)C(=O)C2N1N(c1ccccc1)c1ccccc1 (stereo not given) | 0.626 | -0.312 | -0.0613 | -0.577 | 0.461 | 0.371 | -0.142 | -0.165 (inactive) | 0.272 | 0.0139
COc1cc2c(cc1OC)CN(C(=O)[C@@H]1[C@H]3C(=O)O[C@H](c4ccccc4)[C@H](c4ccccc4)N3[C@H](c3ccccc3OCCO)[C@@]13C(=O)Nc1ccc(C#CC4(O)CCCCCC4)cc13)CC2 | -0.0079 | 0.955 | -0.0573 | 0.201 | 0.463 | 0.935 | 1.2 | -0.066 (inactive) | -0.0613 | -0.123
COc1ccc(C#Cc2ccc3c(c2)[C@]2(C(=O)N3)[C@H](C(=O)N3CCc4cc(OC)c(OC)cc4C3)[C@H]3C(=O)O[C@H](c4ccccc4)[C@H](c4ccccc4)N3[C@@H]2c2ccc(O)cc2)cc1 | -0.439 | 0.606 | -0.0583 | 0.282 | 0.781 | 1.27 | 1.19 | 1.57 (inactive) | 0.295 | -0.12
COc1ccc(CCNC(=O)[C@@]2(Sc3ccc(C)cc3)CC(=O)N(Cc3cc(C(F)(F)F)cc(C(F)(F)F)c3)[C@@H]2c2ccc(CO)cc2I)cc1 | 0.332 | -0.671 | -0.0894 | -0.0189 | -0.632 | 0.899 | 1.07 | 0.214 (inactive) | 0.582 | -0.271
C=CC[C@@]1(C(=O)O)N=C(c2ccc(OCCCO)cc2)O[C@@H]1c1ccccc1 | 0.522 | 3.13 | 0.206 | 0.553 | 0.63 | 2.08 | 1.34 | 0.19 (inactive) | -0.55 | 0.212
COc1ccc([Si](C)(C)[C@@H]2[C@@H](CCO)O[C@]3(C(=O)N(Cc4cccc(N5C(=O)c6cccc7cccc5c67)c4)c4ccccc43)[C@H]2C)cc1 | 0.385 | -0.106 | -0.156 | 0.691 | -0.314 | 0.779 | 0.966 | -0.34 (inactive) | -0.0576 | -0.236
[N-]=[N+]=NCc1ccccc1C[C@]1(C(=O)NCC(O)CO)N=C(c2ccc(OCCCO)cc2)O[C@H]1c1ccccc1CN=[N+]=[N-] (stereo not given in full) | 0.0591 | 0.696 | 0.139 | 1.14 | 0.566 | 1.34 | 1.16 | -0.799 (inactive) | 0.723 | -0.0618
O=C1c2ccccc2[C@](Cc2ccccc2I)(C(=O)NCc2ccccc2)[C@H](c2ccc(CO)cc2)N1C1CCCCC1 | -0.126 | 0.106 | -0.0291 | 0.753 | 1.13 | 1.76 | 1.27 | -1.6 (inactive) | 0.671 | 0.189
COC(=O)[C@]1(CCS(=O)(=O)c2ccccc2)N=C(c2ccc(OCCCO)cc2)O[C@@H]1c1ccccc1CN=[N+]=[N-] | 0.0312 | 0.419 | 0.0794 | 0.169 | 1.12 | 0.959 | 1.35 | -1.96 (inactive) | 0.284 | -0.346
O=C1O[C@@H](c2ccccc2)[C@@H](c2ccccc2)N2[C@@H](c3ccc(O)cc3)[C@]3(C(=O)Nc4ccc(C#CC5=CCCCC5)cc43)[C@@H](C(=O)N3CCN(c4ncccn4)CC3)[C@H]12 | -0.397 | 0.892 | -0.0287 | 0.323 | 0.846 | 0.901 | 1.2 | 0.795 (inactive) | 0.207 | 0.0116
CN(C)C(=O)[C@@]1(Cc2ccccc2N=[N+]=[N-])COC(c2ccc(OCCCO)cc2)=N1 | 0.541 | 0.33 | 0.0493 | 1.02 | 0.687 | 1.05 | 1.33 | -0.927 (inactive) | 0.495 | 0.0349
COCCOC(=O)N1C(=O)[C@@]2(c3ccccc31)[C@H](C(=O)N1CCN(c3ncccn3)CC1)[C@H]1C(=O)O[C@H](c3ccccc3)[C@H](c3ccccc3)N1[C@@H]2c1ccc(OCCO)cc1 | 0.213 | 0.295 | 0.0043 | 1.13 | 1.29 | 1.2 | 1.28 | 0.795 (inactive) | 0.593 | 0.388
COc1cc(OC)c(C(O)C2C=CC3C(=O)N(c4ccccc4)C(=O)C3N2Nc2ccc(C#N)cc2)cc1Br (stereo not given) | 1.03 | -0.223 | 0.353 | 1.17 | 1.31 | 1.75 | 1.34 | -0.647 (inactive) | 1.73 | 0.219
CCOC(=O)C[C@H]1[C@H](OC(=O)Cc2ccc3c(c2)OCO3)[C@@H](NC(=O)Cc2ccc(OC)cc2)c2cc(OCCCO)ccc2N1C(=O)c1ccccc1 | -0.244 | 0.188 | -0.11 | 0.494 | 0.608 | 0.416 | 0.436 | -1.38 (inactive) | 0.447 | -0.353

SMILES | composite z-score [1] | composite z-score [2] | composite z-score [3] | composite z-score [4] | composite z-score [5] | composite z-score [6] | composite z-score [7] | z-score [8] | composite z-score [9] | composite z-score [10]
C=C1C2CC3C(=C4C(CO[C@@H]4[C@H]4CCCN4S(=O)(=O)c4ccccc4[N+](=O)[O-])C4C(=O)N(C)C(=O)C34)CC2C(=O)N1C (stereo not given in full) | -0.431 | 0.315 | -0.125 | 0.36 | 0.574 | 1.12 | 0.0641 | 0.581 (inactive) | 0.174 | 0.0024
CC(C)C(=C=CC[C@H](O)c1ccc(OCCO)cc1)C[C@H](O)c1cc(Cl)cc(Cl)c1O | -0.321 | 1.35 | -0.0076 | 0.85 | 0.869 | 1.31 | 1.24 | -1.66 (inactive) | 0.32 | 0.0722
CCOC(=O)C1=CC[C@@H](c2ccc([N+](=O)[O-])cc2)N(S(=O)(=O)c2ccc(C)cc2)[C@H]1c1ccccc1 | -0.298 | 0.491 | 0.052 | 0.628 | 1.55 | 0.525 | 1.4 | -2.02 (inactive) | 0.858 | 0.0695
CC[C@@H]1[C@H]2C3C(=O)N(CC)C(=O)C3CC(=O)[C@H]2[C@H](c2ccc(C)cc2)N1S(=O)(=O)c1ccc(C)cc1 (stereo not given in full) | -0.0209 | 0.172 | -0.0878 | 0.457 | 1.44 | 0.519 | 0.57 | -0.319 (inactive) | 0.84 | -0.0296
CN1C2C=C(CCCO)C(C3C(=O)N(C(N)=O)C(=O)C32)C1c1cccs1 (stereo not given) | -0.153 | 0.104 | -0.116 | -1.63 | 0.127 | -0.317 | 0.165 | -0.194 (inactive) | 0.0118 | 0.303
COc1ccc([Si](C)(C)[C@@H]2[C@@H](CC(=O)N3CCC[C@H]3CO)O[C@]3(C(=O)N(Cc4ccc(N5C(=O)c6cccc7cccc5c67)cc4)c4ccccc43)[C@H]2C)cc1 | -0.629 | 0.847 | -0.0563 | 0.995 | 0.733 | 1.5 | 0.976 | -1.5 (inactive) | 0.622 | -0.216
COC(=O)C1(Cc2ccccc2)C=C2C(=C(C(C)C)C(=O)C2C)CN1 (stereo not given) | 1.63 | 1.26 | 0.0992 | -0.66 | -0.0793 | 1.25 | 0.853 | 3.19 (inactive) | 1.24 | 0.773
CC(C)(C)OC(=O)CC[C@]1(C(=O)NCCN2CCOCC2)N=C(c2ccc(OCCCO)cc2)O[C@H]1c1ccccc1N=[N+]=[N-] | 0.85 | 1.55 | 0.105 | 0.606 | 0.1 | 1.72 | 1.39 | 4.57 (inactive) | 0.778 | 0.913
CC(C)N1CC=CC23O[C@@H]4C=CCOC(=O)[C@@H]4[C@H]2C(=O)N(C(C)CO)[C@@H]3C1=O (stereo not given in full) | 0.377 | -1.2 | -0.071 | -0.536 | -1.11 | 2.17 | 0.9 | 0.106 (inactive) | -0.508 | -0.593
COCCCNC(=O)[C@@]1(Sc2ccc(C)cc2)CC(=O)N(C2Cc3ccccc3C2)[C@@H]1c1ccc(CO)cc1I | 0.926 | -0.247 | -0.156 | -0.379 | -1.02 | 1.12 | -0.447 | -0.703 (inactive) | -0.926 | -0.294
C=CCOC(=O)[C@@H]1[C@H]2C(=O)O[C@H](c3ccccc3)[C@H](c3ccccc3)N2[C@H](c2ccc(OCCOC(=O)[C@H]3C[C@H]4C(=O)N[C@@H](CCCCNC(C)=O)C(=O)N4[C@H]3c3cccc(OCCO)c3)cc2)[C@@]12C(=O)Nc1ccc(I)cc12 | -0.0066 | 0.99 | -0.0718 | 0.404 | 0.544 | 0.851 | 1.28 | 0.49 (inactive) | 0.252 | 0.0479
COc1cc2c(cc1OC)CN(C(=O)[C@H]1[C@@H]3C(=O)O[C@@H](c4ccccc4)[C@@H](c4ccccc4)N3[C@@H](c3ccc(OCCO)cc3)[C@]13C(=O)Nc1ccc(C#CCCO)cc13)CC2 | -0.0463 | 0.853 | 0.0746 | 0.844 | 1.43 | 1.39 | 0.874 | -0.0164 (inactive) | 0.707 | 0.305
COCCOC(=O)N1C(=O)[C@@]2(c3cc(C#CC4(O)CCCCCC4)ccc31)[C@H](C(N)=O)[C@H]1C(=O)O[C@H](c3ccccc3)[C@H](c3ccccc3)N1[C@@H]2c1ccccc1OCCO | 0.591 | 1.71 | 0.121 | 0.859 | 1.25 | 0.735 | 1.3 | 0.129 (inactive) | 0.239 | 0.141
O=C(CCCCCCC(=O)Nc1ccccc1)N/N=C/c1ccccc1 | -0.199 | 0.0786 | -0.141 | 0.0493 | -0.252 | -0.384 | -0.147 | 0.0691 (inactive) | -0.0659 | 0.0373
CCCC=C(CCC)[C@@H](NP(=O)(c1ccccc1)c1ccccc1)c1ccc(C(F)(F)F)cc1 | -0.176 | 0.158 | -0.0975 | 0.0842 | 0.131 | 1.74 | 0.557 | 1.96 (inactive) | 0.237 | 0.0216
